High-throughput results: PubChem, National Center for Advancing Translational Sciences (NCATS)
Shown are actives, neighbours in structure and some others; about 15% of the full set was active somewhere.
RORgamma inh: inhibitors of mouse ROR gamma transcriptional activity; P51450; Drosophila S2 Gal4-RORgamma UAS-luciferase reporter, 20 h; Potency, µM (top dose mostly 53.6 µM), inactives show top-dose activity change, negative = inhibition, hits mostly inhibitors; actives 5.4% (n = 310,000); further: nearly all actives have a fitted effect of over 60% in size
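Drosophila S2 cells stably expressing Gal4-DBD/mouse RORγ fusion under metallothionein promoter plus UAS-luciferase; compound 1 h, then 700 uM CuSO4 induction for 20 h at ambient temperature; inhibition read as reduced luminescence.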
Gal4-VP16 FLuc: Gal4-VP16 reporter inhibition counter-screen; Drosophila S2 Gal4-VP16 UAS-luciferase, luminescence, 20 h; Potency, µM (doses to about 53.6 µM), without a hit: top-dose activity, negative = inhibition, actives largely listed as inhibitors; actives 3.5% (n = 310,000); AID 2546;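 further: Gal4-VP16 expression switched on by copper sulfate through the metallothionein promoter; nearly all actives have a fitted effect of over 50% in size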
ELG1 repair inh: ELG1-dependent DNA repair inhibition. actives 2.3% (n = 330,000). AID 504467. HEK293T ELG1-luciferase reporter, luminescence, 16 h; DNA damage induced by 5-fluorouridine. Potency, µM (doses to about 46.1 µM), without a hit: at the highest dose activity change, negative = inhibition, most hits filed as inhibitors; further: nearly all actives have a fitted effect of over 55% in size
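Cells (2,000 per well) received 5-fluorouridine plus test compound or DMSO and were incubated 16 hr at 37 °C, 5% CO2. Luciferase activity was read by luminescence 30 min after ONE-Glo addition; signal suppression marked inhibition of damage-induced ELG1 function.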
12-LOX inh: blocks human arachidonate 12S-lipoxygenase; P18054; purified 12hLO, xylenol orange hydroperoxide absorbance; Potency, µM (highest dose often 108 µM), inactives show at the top dose activity change, negative = inhibition, most hits filed as inhibitors; actives 1.1% (n = 580,000)
Target sequence (P18054 whole entry, looked up): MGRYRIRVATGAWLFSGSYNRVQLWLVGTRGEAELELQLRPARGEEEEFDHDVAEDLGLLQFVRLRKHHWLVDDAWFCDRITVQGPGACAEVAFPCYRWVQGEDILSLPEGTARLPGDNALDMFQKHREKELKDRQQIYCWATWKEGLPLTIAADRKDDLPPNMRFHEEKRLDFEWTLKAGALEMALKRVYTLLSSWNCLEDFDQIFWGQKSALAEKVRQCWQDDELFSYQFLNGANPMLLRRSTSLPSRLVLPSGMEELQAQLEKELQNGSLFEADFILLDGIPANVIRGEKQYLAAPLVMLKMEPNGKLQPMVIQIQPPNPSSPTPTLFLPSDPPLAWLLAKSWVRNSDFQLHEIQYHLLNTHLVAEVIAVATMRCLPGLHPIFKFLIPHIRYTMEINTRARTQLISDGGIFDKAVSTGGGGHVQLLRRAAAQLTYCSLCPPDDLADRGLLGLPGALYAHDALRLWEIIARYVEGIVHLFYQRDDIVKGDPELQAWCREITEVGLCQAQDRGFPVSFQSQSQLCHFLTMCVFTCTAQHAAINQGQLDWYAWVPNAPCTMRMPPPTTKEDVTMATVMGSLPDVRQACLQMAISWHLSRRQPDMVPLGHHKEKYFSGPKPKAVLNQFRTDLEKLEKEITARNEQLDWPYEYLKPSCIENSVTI
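Purified human 12hLO (150 nM final) in 25 mM Hepes, 0.01% Triton X-100, pH 7.0 was preincubated 15 min at room temperature with compound. Then 40 uM arachidonic acid was added, 30 min. Hydroperoxide was read by Fe-XO absorbance ratio 573/405 nm.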
TDP1 cell CPT: growth inhibition of DT40 Tdp1-/-;hTDP1 cells with camptothecin (screen for TDP1 inhibitors). chicken DT40 Tdp1-/-;hTDP1 cells + 20 nM CPT, ATP luminescence, 48 h. actives 12% (n = 420,000). AID 686979. Potency, µM (doses to about 46.2 µM), for the others: at the highest dose activity change, negative = growth inhibition, actives largely listed as inhibitors; further: nearly all actives have a fitted effect of over 55% in size
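Chicken DT40 Tdp1-/- cells stably complemented with human TDP1 were seeded at 400 cells/well in medium containing 20 nM camptothecin, exposed to pin-transferred compounds, and grown at 37 °C for at least 48 hr. Viability was read as ATP luminescence.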
DT40 TDP1 no CPT: qHTS for Inhibitors of human tyrosyl-DNA phosphodiesterase 1 (TDP1): qHTS in cells in absence of CPT | Potency, µM (titrated, usually from 46.2 µM), for the others: at the highest dose activity change, negative = growth inhibition, actives largely listed as inhibitors | DT40 Tdp1-/- hTDP1 cells, no CPT, ATP luminescence, 48 h | AID 686978, 2013 | actives 15% (n = 420,000); further: nearly all actives have a fitted effect of over 55% in size
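Seeded 400 DT40-hTDP1 cells/well (vehicle DMSO, no 20 nM CPT); pinned compounds; ≥48 hr at 37 °C; CellTiter-Glo luminescence as viability measure.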
Starred values were filed as active, the others as inactive; ? = inconclusive; / = no result shown; [ ] = another dose, or the depositor's remark. The call rests on the fitted dose curve; in most records, active means well fitted curve in the direction sought with a large enough effect; inconclusive means small, poorly fitted or top-dose-only effect, or another doubt; inactive means no such curve, though single readings can be large; an effect the other way counts as inactive or inconclusive. On the % scale 0 is the no-effect control and ±100 the full control effect; potency means the concentration at half of the fitted maximal effect.

SMILES | RORgamma inh | Gal4-VP16 FLuc | ELG1 repair inh | 12-LOX inh | TDP1 cell CPT | DT40 TDP1 no CPT
COc1ccc(CN(C(=O)COc2cccc(C)c2C)c2ccccn2)cc1OC | / | / | / | -24% | / | /
CCC(C)(C)C1CCC(=NNc2nc3ccccc3[nH]2)CC1 (stereo not drawn) | 11µM* | ? | 10% | ? | -10% | -4%
C[C@@H](C(=O)O)c1ccc(-c2ccccc2)c(F)c1 | 24% | -5% | / | 288% | 5% | 2%
Cc1cccc(NC(=S)N/N=C2/CCCC(C)C2)c1 (stereo not drawn) | / | / | / | 35µM* | / | /
N#Cc1cccc(-c2nccc(-n3ccnc3)n2)c1 | ? | -19% | / | 25µM* | ? | ?
Cc1cc(C)cc(OCC(=O)Nc2ccc(N3CCN(C(=O)c4ccco4)CC3)cc2)c1 | ? | -16% | ? | 0%[57.4 µM] | 23µM* | 18µM*
CC(C)COc1ccc(Cc2cnc(N)nc2N)cc1 | -4% | 0% | 0% | -5% | ? | ?
COc1ccc(OC)c(NC(=O)c2ccc3c(c2)N(C)C2CCCCN2C3=O)c1 (stereo not drawn) | / | / | / | 6% | / | /
COC(=O)[C@]12CCCCC=C1N(Cc1cccc3ccccc13)C(=O)[C@H](CC(=O)NCc1cccc3ccccc13)C2 | / | / | / | 11% | ? | ?
CC(C)(C)C1CCC2(CC1)C(Nc1cccc(C(F)(F)F)c1)=NC(=S)N2CC#N (stereo not drawn) | 18µM* | 13µM* | 2% | -14% | ? | ?
Cc1ccc(C(O)(c2ccccc2)c2ccccc2C(C)N(C)C)c(C)c1 (stereo not drawn) | -24% | -28% | -9% | -17% | ? | 18µM*
CCCCc1cc(=O)oc2cc(O)cc(O)c12 | -38% | 22µM* | -13% | ? | 3% | 9.2µM*
CCOC(=O)c1ccc(NC(=S)NN)cc1 | 10µM* | ? | 2% | ? | -27% | -17%
O=S(=O)(NC1CCCCC1N1CCCCC1)c1ccccc1 (stereo not drawn) | 9% | -1% | ? | -3% | 2% | 10%
CC(C)c1ccc(C2=NC(c3ccncc3)=Nc3ccc(F)cc3N2)cc1 | / | / | / | ? | 23µM* | ?
CN(C)c1ccc(/C=C/c2cc[n+]([O-])cc2)cc1 | -31% | -26% | ? | / | / | /
NC(CCc1ccccc1)c1csc(NC(=O)Nc2cccc(Cl)c2)n1 (stereo not drawn) | / | / | / | ? | 26µM* | 23µM*
O=C(Nc1ccc(F)cc1)c1nn(-c2ccc(F)cc2)c2c1CCC2 | / | / | / | -32% | / | /
C/C(CC(=O)Nc1cc(Cl)cc(Cl)c1)=N\NC(=O)c1cccnc1 | / | / | / | 6% | / | /
CSc1ncc(CN2CCCC(C(=O)c3ccc(C(C)(C)C)cc3)C2)cn1 (stereo not drawn) | ? | 2% | 22% | -3% | 16µM* | 23µM*
COc1cc(OC)c(NS(=O)(=O)c2cc(C(=O)N3CCC(C(N)=O)CC3)ccc2C)cc1Cl | / | / | / | 5% | / | /
O=Cc1ccc(-c2cccnc2)o1 | / | / | / | 19% | / | /
Cc1ccc(S(=O)(=O)Oc2ccccc2/C=N/NC(=O)c2c(Cl)cnn2C)cc1 | 3.2µM* | ? | ? | -15% | ? | ?
CCOC(=O)C1=CC[C@@H](c2ccccc2)N(S(=O)(=O)c2ccc(C)cc2)[C@H]1/C=C/c1ccccc1 | / | / | / | -17% | 13µM* | 9.2µM*
O=c1[nH]c(=O)n(-c2ccccc2F)c2c1CN(Cc1ccco1)CN2 | / | / | / | -1% | / | /
SMILES | RORgamma inh | Gal4-VP16 FLuc | ELG1 repair inh | 12-LOX inh | TDP1 cell CPT | DT40 TDP1 no CPT
Cc1cccc(N2CCN(C(c3cccs3)c3nnnn3C(C)(C)C)CC2)c1C (stereo not drawn) | -3% | -2% | ? | 19% | 18µM* | 22µM*
COc1ccccc1-n1cc(CN2CCCC(CO)(Cc3cccc(Cl)c3)C2)cn1 (stereo not drawn) | 4% | 2% | -10% | -19% | ? | 23µM*
Cc1cc(C)c2nc(Nc3nc(C(C)C)cc(=O)[nH]3)nc(C)c2c1 | / | / | / | -43% | / | /
O=C(CC1CNCCO1)N1CCc2nc(-c3ccc(Cl)cc3)[nH]c2C1 (stereo not drawn) | / | / | / | 1% | / | /
COc1cc(-c2nc(-c3ccccn3)no2)cc(OC)c1OC | ? | 3% | ? | 13% | ? | ?
CCOc1ccccc1NC(=O)CSc1nc2cc(O)ccc2c(=O)n1-c1ccc(OC)c(OC)c1 | -1% | -8% | ? | 4% | 18µM* | ?
CCOC(=O)c1cnc2cc(F)c(F)cc2c1N1CCN(C)CC1 | 9% | -2% | -18% | 10% | / | /
Cn1c2ccccc2c2nnc(SCc3ccc(F)cc3Cl)nc21 | / | / | / | -11% | / | /
CCOC(=O)C1(CCCc2ccccc2)CCN(C(=O)c2cc(C)nc(C)n2)CC1 | 4% | -12% | -14% | 69% | ? | ?
CCOC(=O)[C@]12CCCC=C1N(Cc1ccc3c(c1)OCO3)C(=O)[C@H](CC(=O)N1CCC(c3ccccc3)CC1)C2 | / | / | / | -22% | 18µM* | 21µM*
Cc1cccc(NC(=O)CSc2nnc(-c3ccco3)c(-c3ccco3)n2)c1 | 12% | 2% | 0% | ? | ? | 18µM*
COc1ccc(CC(=O)N2Cc3[nH]cnc3C[C@H]2c2nc(-c3ccc4ccccc4c3)no2)cc1 | / | / | / | 13% | / | /
CCn1nc(C)cc1C(=O)N1CCOC[C@H](Oc2ccc(OC)cc2)C1 | / | / | / | 29%[176 µM] | / | /
COc1ccc2[nH]c3c(c2c1)CCNC31CCN(C(=O)C2CCCC2)CC1 | / | / | / | 2% | / | /
CC(=O)N(Cc1cccs1)Cc1cc2ccc(C)c(C)c2nc1Cl | -3% | -19% | 12µM* | -16% | 18µM* | 21µM*
Cc1ccc(Sc2ncccc2C(=O)NCc2cc([N+](=O)[O-])ccc2O)c(C)c1 | 5µM* | 7.1µM* | ? | 220% | 26% | 9%
COc1ccc(NS(=O)(=O)c2cccc(NC(=O)c3cnccn3)c2)cc1Br | -6% | ? | 18µM* | 1% | 16µM* | 18µM*
CCn1ncc(C2=NOC(C(=O)NCc3ccc(OC)cc3)C2)c1C (stereo not drawn) | -5% | -4% | -21% | 13% | 16µM* | ?
C#CCOc1ccc(/C=C(/C#N)c2ccc(Cl)cc2)cc1I | / | / | / | -6% | / | /
